An excerpt weighted towards active compounds, which were near 5.2% of everything screened.
Sfp inh – Sfp phosphopantetheinyl transferase inhibition; Biochemical Sfp PPTase activity, qHTS; Potency, µM, for the others: largest response in the series, negative = inhibition, usual class: inhibitors; 310,000 tested, 3.5% active; AID 1490;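 further: the enzyme is Sfp with the accession as filed and its product quenches rhodamine fluorescence; potency means the concentration at half of the fitted maximal effect; 0% = enzyme reaction without inhibitor and -100% = no enzyme wells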
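Reaction rates are the 30-min fluorescence difference (ex 525, em 598 nm) in wells containing 15 nM Sfp, 5 uM rhodamine-CoA and 12.5 uM BHQ-2-YbbR at pH 7.6 with 10 mM MgCl2.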
Tau fluor cs – counter-screen for tau fibril formation inhibitors. Potency, µM (top dose mostly 57.7 µM), inactives show at the highest dose activity change, negative = decrease. 280,000 tested, 0.93% active. tau K18 P301L Alexa594 fluorescence, heparin fibrillization; further: potency means the concentration at half of the fitted maximal effect; nearly all actives have a fitted effect of over 55% in size
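Human K18 P301L tau (15 uM unlabeled plus 0.24 uM Alexa 594-labeled, final) in 100 mM sodium acetate pH 7 was mixed with compound and 20 uM heparin and incubated 6 hr at 37 C.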
FBPA coupling cs – coupling enzyme interference in Giardia aldolase counter-screen | coupling enzyme system counterscreen, AmpLite Red fluorescence | activity change, negative = inhibition, % at 58.2 µM, hits read low | 290,000 tested, 0.67% active | AID 2472; in the data active means activity change below about -30%
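Counterscreen lacking aldolase: glyceraldehyde-3-phosphate coupling-enzyme reagent preincubated 10 min at RT with compound (at 57.5 uM final), then substrate/coupling system with AmpLite Red added; fluorescence read at 525/598 nm after 20 min RT.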
Tau fibril FP – blocks human tau fibril formation measured by polarization. K18 P301L tau heparin fibrillization, Alexa594 FP, 6 h. P10636. Potency, µM (series often up to 57.7 µM), for the others: top-dose activity, negative = inhibition, actives largely listed as inhibitors. 280,000 tested, 0.39% active; further: potency means the concentration at half of the fitted maximal effect; nearly all actives have a fitted effect of over 55% in size
Target sequence (P10636 561-689 P618L limits assumed): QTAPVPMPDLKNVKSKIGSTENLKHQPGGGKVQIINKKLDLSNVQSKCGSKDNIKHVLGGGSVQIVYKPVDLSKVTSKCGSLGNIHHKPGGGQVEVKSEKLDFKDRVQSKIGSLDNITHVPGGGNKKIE
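Human tau K18 […] P301L fragment, 15 uM unlabeled plus 0.24 uM Alexa 594-labeled tau (final), with compound and 20 uM heparin in 100 mM sodium acetate pH 7; 6 hr at 37 C, then Alexa 594 FP read.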
Tau ThT inhib – blocks human tau fibril formation measured by thioflavin T. P10636. recombinant tau K18 P301L (four-repeat tau fragment), heparin-induced fibrillization, ThT fluorescence. Potency, µM (highest dose often 57.4 µM), inactives show at the top dose activity, negative = inhibition, most hits filed as inhibitors. 270,000 tested, 2.1% active. AID 1460; further: potency means the concentration at half of the fitted maximal effect; nearly all actives have a fitted effect of over 55% in size
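Recombinant human tau K18 fragment […] carrying P301L, 15 uM unlabeled plus 0.24 uM Alexa 594-labeled, was fibrillized with 20 uM heparin in 100 mM sodium acetate pH 7 for 6 hr at 37 C; 30 uM ThT fluorescence read after 1 hr.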
Active calls of the source: *; ? = inconclusive; / = no result shown; ! = not active in a repeat; [ ] = another dose, or the depositor's remark. Unless noted, the call rests on the fitted dose curve; in most records, active means well fitted curve in the direction sought with a large enough effect; inconclusive means small, poorly fitted or top-dose-only effect, or another doubt; inactive means no such curve, though single readings can be large; an effect the other way counts as inactive or inconclusive. Unless noted, on the % scale 0 is the no-effect control and ±100 the full control effect.

SMILES | Sfp inh | Tau fluor cs | FBPA coupling cs | Tau fibril FP | Tau ThT inhib
COc1ccc(CCNC(=O)Cn2ncc3c(C)n(Cc4ccccc4F)c(C)c3c2=O)cc1OC | / | -10% | / | -13% | 4%
O=C(c1cccc(F)c1)N1CCC2(CCCN(Cc3ccccc3)C2)CC1 | 14% | / | 0 | / | /
Cc1ccc(C(C)C)c(OCc2ccc(-c3nnco3)cc2)c1 | 50µM* | -13% | 0 | 3% | ?
CN1CCc2c(sc3c2C(=O)NC(c2ccco2)N3)C1 (stereo not drawn) | -9% | -21% | -2 | ? | ?
Cc1cc2c([nH]c3ccccc32)c2c1OC(C)(C)C=C2 | 27% | 14µM*[quencher] | -7 | 10% | ?
O=C(Nc1ccc(Cl)cc1)Nc1ccccc1Sc1ncc([N+](=O)[O-])s1 | 50µM* | ? | -1 | ? | /
Cc1nnc(NC(=O)C2CCCO2)s1 (stereo not drawn) | -6% | -7% | 1 | -4% | -11%
CCOC(=O)c1ccc(NC(=O)Cn2c(=O)cc(C)c3c(C)nn(-c4ccc(CC)cc4)c32)cc1 | / | -11% | / | -2% | -9%
COc1ccc(/C=C/C(=O)N2CCC(c3nc4ccccc4o3)CC2)cc1 | / | -8% | / | 11% | ?
COc1ccc(NC(=O)CSc2nnc(-c3ccncc3)n2-c2ccccc2)cc1 | / | 3% | / | -12% | 1%
CCOC(=O)c1cnc2c(C)cccc2c1Nc1ccc(N2CCOCC2)cc1 | -29% | ? | -1 | ? | 22µM*
Cc1ccc(CN(C)C(=O)C2CCCN2C(=O)c2cccs2)o1 (stereo not drawn) | 35µM* | -4% | 1 | -13% | ?
C=C(C)COc1ccc(-c2[nH]ncc2Oc2ccccc2OCC)c(O)c1 | 2% | 4µM*[quencher] | -3 | ? | ?
COc1ccc(-c2csc(N3CCN(c4cc5c(cc4Cl)nc(-c4ccncc4)n5CCOCCO)CC3)n2)cc1 | 45µM* | / | -3 | / | /
COC(=O)C1(C(=O)OC)C[C@H]2CON=C2[C@H]1c1ccccc1 | -20% | -5% | 1 | ? | -2%
CCSC1=N/C(=C\c2ccc(C(=O)O)cc2)C(=O)S1 | ? | -3% | 2 | -9% | -10%
C=CCSC1=C(C#N)C(c2ccccc2Cl)CC(=O)N1 (stereo not drawn) | 35µM* | 0% | 4 | -2% | -5%
N#Cc1c(-c2ccccc2)cc(C2CC2)nc1N | 8% | -18% | 1 | -5% | ?
Cc1ccc(CNC(=O)C(=O)NCC(c2cccs2)S(=O)(=O)c2ccccc2)cc1 (stereo not drawn) | / | 3% | / | -1% | 12%
COc1cccc2c1C(=O)c1c(O)c3c(c(O)c1C2=O)C[C@@](O)(C(C)=O)C[C@@H]3O[C@H]1C[C@H](N)[C@H](O)[C@H](C)O1 | 50µM*! | -10% | -52*! | 25µM* | 4µM*
CCN1CCN(C(c2ccc(F)cc2)c2sc3nc(-c4ccco4)nn3c2O)CC1 (stereo not drawn) | / | -9% | / | -4% | -11%
Cc1[nH]c2ccccc2c1/C=N/NC(=O)C1CC1(c1ccccc1)c1ccccc1 (stereo not drawn) | 2% | 5µM*[quencher] | -4 | -5% | ?
Cc1cccc(N2CCN(C(=O)c3ccc4c(c3)NC(=O)C(CSCc3cccc(F)c3)N4)CC2C)c1 (stereo not drawn) | 56µM* | / | / | / | /
O=C1CCCC2=C1C(c1ccc(O)c(O)c1)c1c(ccc3ncccc13)N2 (stereo not drawn) | 7.9µM* | ? | -72* | -17% | ?
C[C@@H]1CC2C3CCC4=CC(=O)C=C[C@]4(C)[C@@]3(F)[C@@H](O)C[C@]2(C)[C@@]1(O)C(=O)COC(=O)c1cccc(S(=O)(=O)O)c1 (stereo partly drawn) | 11% | / | / | / | /
SMILES | Sfp inh | Tau fluor cs | FBPA coupling cs | Tau fibril FP | Tau ThT inhib
O=C(NCc1cccs1)c1nn(-c2ccccc2F)nc1CO | / | -5% | / | 3% | -6%
CN1CCc2c(sc(N)c2C(N)=O)C1 | 56µM* | -15% | -33* | ? | ?
CC(C)(C)OC(=O)NCC12C=CC(O1)C1C(=O)N(Cc3ccccc3)C(=O)C12 (stereo not drawn) | 71µM* | -4% | 2 | -2% | -20%
Cc1ccc(C(=O)/C=C/Nc2ccc([N+](=O)[O-])cc2Br)cc1 | -11% | -13% | 1 | -4% | ?
O=C(CSc1nc2cc(S(=O)(=O)N3CCOCC3)ccc2o1)NC1CCCc2ccccc21 (stereo not drawn) | 10µM* | 12% | 0 | -8% | -3%
Cc1cccc(Cc2c(C)nc3nc(SCC(=O)NCc4ccco4)nn3c2C)c1 | 45µM* | -4% | -2 | -5% | -16%
C=CCn1c(N/N=C/c2ccc(O)cc2)nc2ccccc2c1=O | 1% | 16µM*[quencher] | 0 | ? | -17%
Cc1ccc(SCc2[nH]nc3c2C(c2ccco2)C(C#N)=C(N)O3)cc1 (stereo not drawn) | -10% | ? | 1 | ? | 20µM*
Cc1cccc(C(=O)Nc2nnc(S(=O)(=O)N3CCOCC3)s2)c1 | 14% | -26% | -16 | 5% | 3.5µM*
CCOC(=O)c1c(NC(=O)CSc2nnc(Cc3ccccc3)o2)sc(C(C)=O)c1C | -5% | -22% | 1 | -1% | -23%
CC12CCC=CC1C(c1ccc3ccccc3c1)N(Cc1ccccc1)C2=O (stereo not drawn) | -10% | / | 6 | / | /
O=C1c2cccc3cccc(c23)C(=O)N1CCN1CCN(CC(O)COc2ccc3ccccc3c2)CC1 (stereo not drawn) | 25µM* | -27% | 4 | -5% | ?
NS(=O)(=O)c1ccc(CNC(=O)/C=C/c2ccco2)cc1 | 20µM* | -11% | 0 | ? | ?
Cc1ccc(S(=O)(=O)N2CCN(CCC#N)CC2)cc1 | 79µM* | -3% | 1 | 7% | 2%
Cc1cc(-c2n[nH]c(=S)n2/N=C/c2cccc(O)c2)n[nH]1 | -23% | 6% | 1 | 5% | 4%
O=C(Cn1ncc2c3ccccc3n(Cc3cccc(Cl)c3)c2c1=O)N1CCCCC1 | / | -17% | / | -4% | ?
N#Cc1ccc(N=c2ssnc2Cl)cc1 | 8.9µM* | -17% | 4 | ? | 20µM*
CCc1ccc(-n2c(=O)c3c4c(sc3n(CC(=O)N3CCCCC3CC)c2=O)CCC4)cc1 (stereo not drawn) | / | 0% | / | -2% | -2%
Cc1cc(Nc2cccc(Cl)c2)nc2ccc(NC(=O)Cc3ccc(Cl)cc3)cc12 | / | 3.5µM*[quencher] | / | ? | ?
COc1cc(/C=C2/SC(=S)N(CC(=O)Nc3nc4ccccc4s3)C2=O)cc(OC)c1OC | -2% | ? | 6 | 0% | ?
COC(=O)c1c(SCC(=O)Nc2cccc(C(F)(F)F)c2)[nH]c2ccccc2c1=O | / | 16µM*[quencher] | / | -8% | 14µM*
COc1cc(/C=N/NC(=S)NC2CC3CC2C2C=CCC32)ccc1O (stereo not drawn) | 24% | 11µM*[quencher] | 0 | 13% | ?
CCOC(=O)c1sc(NC(=O)CSc2n[nH]c(-c3ccccc3)n2)c(C#N)c1C | 7.1µM* | ? | 8 | ? | ?
O=C(CN1C(=O)CC(c2ccccc2)=Nc2ccccc21)Nc1ccc(Br)cc1 | / | -26% | / | ? | -1%
CC(C)N1CCc2c(sc(NC(=O)c3ccc4ccccc4c3)c2C(N)=O)C1 | -13% | / | / | / | /
Cc1nn(C)cc1CN(C)C(=O)c1cc2nc(-c3ccco3)cc(C(F)(F)F)n2n1 | 35µM* | -1% | -8 | 2% | -3%
O=c1oc2ccc3ccccc3c2cc1-c1nnc(Nc2cccc(F)c2)s1 | / | -3% | / | -5% | -12%
COc1ccccc1OCCCC(=O)Nc1ccc(N2CCOCC2)cc1 | -6% | -9% | -4 | -3% | ?

Assay outcomes as filed in PubChem BioAssay.
